This is an account of results in PubChem BioAssay (Tox21).

The nature of assay [1]: Nuclear factor erythroid 2-related factor 2/antioxidant responsive element (Nrf2/ARE) small molecule agonists: qHTS cell viability counter screen in human keratinocytes (AID 1919968; active means well fitted curve in the direction sought with a large enough effect in the repeat runs; an effect the other way counts as inactive or inconclusive; further: nearly all actives have a fitted effect of over 55% in size; further: potency means the concentration at half of the fitted maximal effect). A digest of the protocol: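 KeratinoSens HaCaT cells, 1,500/well, preincubated 5 h, then exposed to compounds in DMSO for 23 h at 37 C/5% CO2. Viability read as CellTiter-Fluor fluorescence after 1 h, in the same wells as the ARE-luciferase read.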

Assay [2] can be described thus: Nuclear factor erythroid 2-related factor 2/antioxidant responsive element (Nrf2/ARE) small molecule agonists: luciferase reporter gene qHTS assay in human keratinocytes (AID 1919969). Further: nearly all actives have a fitted effect of over 35% in size. Further: potency means the concentration at half of the fitted maximal effect. A general note: In a reporter assay the amount or activity of a reporter protein is the signal.
The target in assay [3] is Gonadotropin-releasing hormone receptor (Homo sapiens) (UniProt P30968). The experiment in a line: Human gonadotropin-releasing hormone receptor (GnRHR) small molecule agonists, calcium flux assay in GnRHR-HEK293 cells (AID 1920063). Further: nearly all actives have a fitted effect of over 35% in size. Further: potency means the concentration at half of the fitted maximal effect. A digest of the protocol:
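HEK293 cells stably expressing human GnRHR were dye-loaded for 1 h at 37 C. Compound was added in agonist mode and fluorescence (Ex/Em 480/540) recorded kinetically for 3 min. Fifteen concentrations, triplicates.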
For orientation: A change in cytosolic calcium serves as a functional read-out for many receptors and channels.

For assay [4], the target named is KiSS-1 receptor (Homo sapiens) (UniProt Q969F8). Description: Human kisspeptin (KISS1R) small molecule agonists, calcium flux assay in KISS1R-HEK293 cells (AID 1920064; active means well fitted curve in the direction sought with a large enough effect in the repeat runs; an effect the other way counts as inactive or inconclusive; further: potency means the concentration at half of the fitted maximal effect). In outline: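 HEK293 cells stably expressing human KISS1R were loaded with calcium dye for 1 h at 37 C, then given compound; fluorescence (Ex/Em 480/540) was read kinetically for 3 min. Fifteen concentrations, triplicate.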
Sequence of KiSS-1 receptor (Homo sapiens) (Q969F8 whole entry, looked up): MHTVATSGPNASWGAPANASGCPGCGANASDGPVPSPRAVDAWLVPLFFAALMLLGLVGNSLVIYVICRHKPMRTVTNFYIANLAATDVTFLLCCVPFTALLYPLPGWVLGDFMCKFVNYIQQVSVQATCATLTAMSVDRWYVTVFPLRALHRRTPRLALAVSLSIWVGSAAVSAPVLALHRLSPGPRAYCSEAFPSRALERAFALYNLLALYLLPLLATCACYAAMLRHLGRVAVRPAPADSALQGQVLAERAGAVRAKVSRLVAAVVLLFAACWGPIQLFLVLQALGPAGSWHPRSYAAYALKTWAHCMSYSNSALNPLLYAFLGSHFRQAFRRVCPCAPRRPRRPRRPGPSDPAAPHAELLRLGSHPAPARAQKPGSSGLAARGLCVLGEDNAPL

Assay [5] is described as follows: G protein-coupled receptor (GPCR) small molecule agonists, calcium flux assay: HEK293 wild type cell line counter screen (AID 1920065). Further: potency means the concentration at half of the fitted maximal effect. In outline: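 Wild-type HEK293 cells plated 18 h, loaded with calcium dye 1 h at 37 C, then compounds added in agonist mode (ATP as positive control). Kinetic fluorescence Ex/Em 480/540 recorded 3 min at 1 sec intervals; 15 concentrations, triplicate.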

Assay [6] is described as follows: p53 small molecule agonists, cell-based qHTS assay with rat liver microsomes (AID 1963578). In outline: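 Compound in DMSO added to p53RE-bla cells 5 h post-plating; rat microsomes/NADPH 0.5 mg/mL final; 16 h, 37 C; LiveBLAzer 2 h RT.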
In general terms: Quantitative high-throughput screening tests each substance at several concentrations.

Assay [7] is described as follows: p53 small molecule agonists, cell-based qHTS assay with human liver microsomes: qHTS cell viability counter screen (AID 1963579). Further: nearly all actives have a fitted effect of over 45% in size. Further: potency means the concentration at half of the fitted maximal effect. In outline: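 HLM-supplemented (0.5 mg/mL final) and NADPH-supplemented (0.5 mg/mL final) p53RE-bla cultures, 4,000 cells per well, were dosed with compounds in DMSO for 16 h at 37 C; luminescent ATP detection (CellTiter-Glo, 30 min, room temperature) quantified surviving cells.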

Assay [8] is described as follows: p53 small molecule agonists, cell-based qHTS assay: qHTS cell viability counter screen (AID 1963581). Further: nearly all actives have a fitted effect of over 45% in size. Further: potency means the concentration at half of the fitted maximal effect. In outline:
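p53RE-bla HCT-116 cells, compounds added 5 h after plating and incubated 16 h at 37 C. Cytotoxicity measured in the same wells as intracellular ATP by CellTiter-Glo luminescence after 30 min at room temperature.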

For assay [9], the target named is 5-hydroxytryptamine receptor 2A (Homo sapiens) (UniProt P28223). Description: 5-hydroxytryptamine receptor 2A (HTR2A) small molecule agonists, cell-based qHTS assay (AID 1963587). Further: nearly all actives have a fitted effect of over 30% in size. Further: potency means the concentration at half of the fitted maximal effect. In outline:
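HTR2A-CHO cells, plated 18 h at 37 C/5% CO2, dye-loaded 1 h at 37 C; compounds in DMSO added by pin tool (agonist mode). Intracellular calcium flux read as kinetic fluorescence on FDSS over 2 min at 1 s intervals.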

The target of assay [10] is Muscarinic acetylcholine receptor M1 (Homo sapiens) (UniProt P11229). The experiment in a line: Cholinergic receptor muscarinic 1 (CHRM1) small molecule antagonists, cell-based qHTS assay (AID 1963588). Further: nearly all actives have a fitted effect of over 40% in size. In outline:
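CHRM1-CHO calcium-flux assay, antagonist mode. Cells were seeded 18 h, dye-loaded 1 h at 37 C and given compound for 5 min at RT, then acetylcholine was added at 50nM. FDSS fluorescence was read 3 min; 15 concentrations, three runs.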

Assay [11] has the same target. The experiment in a line: Cholinergic receptor muscarinic 1 (CHRM1) small molecule agonists, cell-based qHTS assay (AID 1963589). Further: nearly all actives have a fitted effect of over 35% in size. Further: potency means the concentration at half of the fitted maximal effect. A digest of the protocol:
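CHO cells stably expressing human CHRM1 were loaded with calcium dye for 1 h at 37 C, then compound was added in agonist mode. Intracellular calcium fluorescence was followed kinetically at 1 s intervals. Fifteen concentrations were tested in three independent runs.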

The nature of assay [12]: cAMP Responsive Elements (CRE) small molecule agonists, cell-based qHTS assay (AID 1963590). A digest of the protocol: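 CRE-bla HEK 293T cells, 2,000/well in DMEM with 10% dialyzed FBS and 25 mM HEPES, pre-incubated 18 h at 37 C, then exposed to compound 3 h at 37 C. Beta-lactamase reporter read with LiveBLAzer B/G FRET substrate after 2 h at room temperature.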
Assay [13] is described as follows: cAMP Responsive Elements (CRE) small molecule antagonists, cell-based qHTS assay (AID 1963591; active means well fitted inhibition curve with a large enough effect in the signal ratio in the repeat runs, not every such curve was filed as active; the % refers to the signal ratio). In outline:
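CRE-bla HEK293T cells plated 18 h, then given compound plus NKH477 at 0.25 uM final for 3 h at 37C. Beta-lactamase reporter read with LiveBLAzer B/G FRET substrate after 2 h at room temperature.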

Assay [14] deals with Beta-2 adrenergic receptor (Homo sapiens) (UniProt P07550). The experiment in a line: Adrenergic beta2 receptor (ADRB2) small molecule antagonists, cell-based qHTS assay (AID 1963592). Further: nearly all actives have a fitted effect of over 50% in size. Further: potency means the concentration at half of the fitted maximal effect. In outline: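 Cells (CHO, stable ADRB2 overexpression) incubated 18-20hr at 37C; compounds added from DMSO; agonist mix (1nM isoproterenol, 100uM IBMX, 25uM Ro-20-1724) added; 0.5hr RT; d2-cAMP and anti-cAMP-cryptate added; 1hr RT; 665/615 nm read.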
Sequence of Beta-2 adrenergic receptor (Homo sapiens) (P07550 whole entry, looked up): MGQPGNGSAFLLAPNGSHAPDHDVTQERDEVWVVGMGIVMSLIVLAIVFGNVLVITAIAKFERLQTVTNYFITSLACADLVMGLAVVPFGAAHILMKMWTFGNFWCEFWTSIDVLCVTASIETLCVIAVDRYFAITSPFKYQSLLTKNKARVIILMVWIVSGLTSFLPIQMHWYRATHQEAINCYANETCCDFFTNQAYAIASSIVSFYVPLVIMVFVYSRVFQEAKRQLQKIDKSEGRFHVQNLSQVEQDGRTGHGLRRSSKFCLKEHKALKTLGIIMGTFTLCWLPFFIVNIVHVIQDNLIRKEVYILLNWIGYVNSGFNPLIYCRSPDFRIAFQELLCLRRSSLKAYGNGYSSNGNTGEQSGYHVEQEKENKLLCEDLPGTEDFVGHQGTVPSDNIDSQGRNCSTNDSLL

Assay [15] has as its target D(2) dopamine receptor (Homo sapiens) (UniProt P14416). The experiment in a line: Dopamine D2 receptor (DRD2) small molecule agonists, cell-based qHTS assay (AID 1963594). Further: nearly all actives have a fitted effect of over 35% in size. In outline:
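HEK293 cells stably expressing DRD2 were cultured 24 h at 37 C, then given Ro20-1724 (0.1 mM final) and compounds for 10 min at room temperature. NKH477 (200nM) was then added for 30 min. cAMP was read by HTRF.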

The target is the same in assay [16]. Description: Dopamine D2 receptor (DRD2) small molecule antagonists, cell-based qHTS assay (AID 1963595; active means well fitted inhibition curve with a large enough effect in the signal ratio in the repeat runs, with a control signal flat; the % refers to the signal ratio; further: potency means the concentration at half of the fitted maximal effect). A digest of the protocol:
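HEK293 cells stably expressing DRD2 were preincubated with 0.1 mM Ro20-1724, then with compound for 10 min at room temperature. Cells were stimulated with 200 nM NKH477 plus 12 nM quinpirole for 30 min, and cAMP was read by HTRF.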

A short description of assay [17]: p53 small molecule agonists, cell-based qHTS assay with rat liver microsomes: qHTS cell viability counter screen (AID 1963580). Further: nearly all actives have a fitted effect of over 45% in size. Further: potency means the concentration at half of the fitted maximal effect. A digest of the protocol: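 In HCT-116 cells carrying a p53 response element-bla reporter, compounds were metabolically activated in situ by rat liver microsomes with NADPH over 16 h. Cell ATP content then served as the cytotoxicity measure.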

Assay [18] can be described thus: p53 small molecule agonists, cell-based qHTS assay (AID 1963582; active means well fitted activation curve with a large enough effect in the signal ratio in the repeat runs, not every such curve was filed as active; the % refers to the signal ratio). In outline:
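p53RE-bla reporter cells, compounds added in DMSO after 5 h plating, incubated 16 h at 37 C. Beta-lactamase read via 2 h room-temperature LiveBLAzer B/G FRET substrate, fluorescence intensity.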

The target of assay [19] is 5-hydroxytryptamine receptor 2A (Homo sapiens) (UniProt P28223). The experiment in a line: 5-hydroxytryptamine receptor 2A (HTR2A) small molecule antagonists, cell-based qHTS assay (AID 1963586). Further: nearly all actives have a fitted effect of over 45% in size. Further: potency means the concentration at half of the fitted maximal effect. A digest of the protocol: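 Antagonist-mode intracellular calcium assay: DOI (4 nM) added after 5 min compound pre-incubation at room temperature to dye-loaded HTR2A-CHO cells. Fluorescence followed for 3 min, sampled every second.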
Sequence of 5-hydroxytryptamine receptor 2A (Homo sapiens) (P28223 whole entry, looked up): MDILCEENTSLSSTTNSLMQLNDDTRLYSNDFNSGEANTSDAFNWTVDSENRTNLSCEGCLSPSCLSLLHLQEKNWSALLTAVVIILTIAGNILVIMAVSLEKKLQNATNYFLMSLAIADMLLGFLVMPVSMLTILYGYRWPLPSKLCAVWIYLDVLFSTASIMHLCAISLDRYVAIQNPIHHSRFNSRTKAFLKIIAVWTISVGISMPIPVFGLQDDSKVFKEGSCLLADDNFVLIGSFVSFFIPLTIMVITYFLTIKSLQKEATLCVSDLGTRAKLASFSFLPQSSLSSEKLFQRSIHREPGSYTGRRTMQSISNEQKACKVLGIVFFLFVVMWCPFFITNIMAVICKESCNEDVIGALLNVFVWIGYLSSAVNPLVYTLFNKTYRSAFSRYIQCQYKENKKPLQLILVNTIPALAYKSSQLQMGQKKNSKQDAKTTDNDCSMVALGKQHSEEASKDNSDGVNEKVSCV

Records with an inconclusive call do not appear. Active and inactive are the calls of the source. Unless noted, the call rests on the fitted dose curve.

Sequence of D(2) dopamine receptor (Homo sapiens) (P14416 whole entry, looked up): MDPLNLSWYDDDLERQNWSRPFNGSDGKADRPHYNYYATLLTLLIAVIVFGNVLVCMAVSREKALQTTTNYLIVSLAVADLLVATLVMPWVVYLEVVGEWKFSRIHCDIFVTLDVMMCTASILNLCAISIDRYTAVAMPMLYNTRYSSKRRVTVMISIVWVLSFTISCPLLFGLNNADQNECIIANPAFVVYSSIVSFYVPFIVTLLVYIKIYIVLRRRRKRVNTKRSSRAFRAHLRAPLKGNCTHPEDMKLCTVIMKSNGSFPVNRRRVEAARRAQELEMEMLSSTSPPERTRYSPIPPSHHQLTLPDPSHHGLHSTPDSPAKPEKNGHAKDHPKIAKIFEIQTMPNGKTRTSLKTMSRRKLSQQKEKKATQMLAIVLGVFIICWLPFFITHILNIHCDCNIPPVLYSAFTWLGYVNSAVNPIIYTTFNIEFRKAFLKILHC
Sequence of Gonadotropin-releasing hormone receptor (Homo sapiens) (P30968 whole entry, looked up): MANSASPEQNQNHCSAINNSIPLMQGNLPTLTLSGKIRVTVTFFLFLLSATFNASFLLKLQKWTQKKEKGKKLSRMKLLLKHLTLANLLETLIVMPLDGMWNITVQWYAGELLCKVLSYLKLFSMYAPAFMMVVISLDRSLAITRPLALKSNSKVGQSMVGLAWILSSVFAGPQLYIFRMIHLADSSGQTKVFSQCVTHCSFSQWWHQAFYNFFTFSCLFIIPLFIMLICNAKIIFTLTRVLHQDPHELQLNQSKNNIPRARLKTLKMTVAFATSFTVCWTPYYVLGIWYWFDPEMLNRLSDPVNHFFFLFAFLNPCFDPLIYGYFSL
Sequence of Muscarinic acetylcholine receptor M1 (Homo sapiens) (P11229 whole entry, looked up): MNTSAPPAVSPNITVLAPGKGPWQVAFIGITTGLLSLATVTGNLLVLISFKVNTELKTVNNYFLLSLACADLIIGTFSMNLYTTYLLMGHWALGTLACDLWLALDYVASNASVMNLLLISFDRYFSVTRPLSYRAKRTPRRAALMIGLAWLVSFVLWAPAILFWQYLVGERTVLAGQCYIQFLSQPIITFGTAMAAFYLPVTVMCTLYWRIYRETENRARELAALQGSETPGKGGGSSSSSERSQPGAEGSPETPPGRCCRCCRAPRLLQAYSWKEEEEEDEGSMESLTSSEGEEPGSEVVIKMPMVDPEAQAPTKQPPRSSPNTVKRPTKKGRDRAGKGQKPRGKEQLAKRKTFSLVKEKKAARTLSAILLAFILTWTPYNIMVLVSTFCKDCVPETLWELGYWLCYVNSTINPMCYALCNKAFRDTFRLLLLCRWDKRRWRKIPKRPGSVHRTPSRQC

Turning to `CC(C)[N+](=O)[O-]`, the Potency result in assay [1], in [2], in assay [3], in assay [4], in assay [5] and in assay [6] was “inactive” in each case. In addition, the Potency entry in assay [7], in [8], in assay [9], in assay [10], in [11] and in assay [12] was “inactive” throughout. In addition, the Potency entry in assay [13], in [14], in assay [15] and in [16] was “inactive” throughout.

For `CC(C)N(Cc1ccccc1)C(=O)C(C)(C)C`, the Potency entry in [1], in [2], in assay [3], in assay [4], in assay [5] and in [6] was “inactive” each time. The Potency entry in [7], in [17], in [8], in assay [18], in [19] and in assay [9] was “inactive” each time. Further, the Potency result in [10], in assay [12], in [13], in assay [14] and in assay [16] was “inactive” each time.

Turning to `N[C@@H](Cc1ccc(Oc2cc(I)c(O)c(I)c2)c(I)c1)C(=O)O`, the Potency entry in [1], in [2], in [3], in [4], in [5] and in assay [6] was “inactive” each time. The Potency entry in assay [7], in assay [17], in assay [8], in assay [18], in assay [10] and in [11] was “inactive” in each case. Also, the Potency entry in [12], in assay [13], in [14], in [15] and in assay [16] was “inactive” each time.

Take `C=CC(=O)[O][Sn]([CH2]CCC)([CH2]CCC)[CH2]CCC`: the Potency is 0.969 µM (active) in [1]; 1.37 µM (active) in [2]; 5.49 µM (active) in [3]; 19.5 µM (active) in assay [4]; 38.9 µM (active) in [5]; 5.13 µM (active) in [7]. The Potency in assay [17] was 8.14 µM (active); in [8], 1.62 µM (active); in [19] it was 3.75 µM (active); in assay [9] it was 12.3 µM (active); in assay [11], 11 µM (active); in assay [14], 0.969 µM (active). In assay [16], the Potency was 2.43 µM (active). Besides, the Potency result in assay [6] and in [15] was “inactive” in each case.

For the compound `CS(=O)(=O)c1ccc(C(=O)C2C(=O)CCCC2=O)c([N+](=O)[O-])c1`, the Potency result in [1], in assay [2], in assay [3], in [4], in assay [5] and in assay [6] was “inactive” each time. In addition, the Potency entry in [7], in assay [8], in assay [19], in [9], in [14] and in assay [16] was “inactive” in each case.

As to `CCOC(=O)NC(=S)Nc1ccccc1NC(=S)NC(=O)OCC`, the Potency result in [1], in assay [3], in assay [4], in assay [5], in assay [6] and in assay [7] was “inactive” each time. Moreover, the Potency result in assay [17], in assay [19], in assay [9], in assay [10], in [11] and in assay [14] was “inactive” in each case. Moreover, the Potency entry in assay [16] was “inactive”. The Potency in assay [2] was 54.5 µM (active).

On to `O=C(O)COc1ccc(Cl)cc1`, for which the Potency result in assay [1], in assay [2], in assay [3], in assay [4], in [5] and in assay [6] was “inactive” in each case. The Potency result in assay [7], in [17], in [8], in assay [18], in assay [9] and in assay [10] was “inactive” in each case. For the same compound, the Potency result in assay [11], in [14], in [15] and in assay [16] was “inactive” each time.

Take `CCc1cc(OC)c(C[C@H](C)N)cc1OC`: the Potency entry in [1], in assay [2], in assay [3], in assay [4], in assay [5] and in assay [6] was “inactive” each time. Further, the Potency result in assay [17], in [8], in assay [18], in assay [19], in assay [10] and in assay [11] was “inactive” throughout. Further, the Potency entry in assay [12] and in [16] was “inactive” each time.
